{"source": "PubChem BioAssay AID488835", "about": "(Broad Institute, 2010)", "note": "Screen size: about 1,400 compounds; about 140 (10%) were called active.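 How the source made its calls: active means Half-maximal inhibitory dose from the fit at or below ten times the top valid tested dose; inconclusive means Invalid fit, or flat curve showing 30 to 70% inhibition; inactive means the rest.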 A selection follows. Measured potencies and affinities stand elsewhere.", "data": [{"target": "Lysine-specific demethylase 4C (Homo sapiens) (UniProt Q9H3R0)", "sequence (Q9H3R0 1-420 limits assumed)": "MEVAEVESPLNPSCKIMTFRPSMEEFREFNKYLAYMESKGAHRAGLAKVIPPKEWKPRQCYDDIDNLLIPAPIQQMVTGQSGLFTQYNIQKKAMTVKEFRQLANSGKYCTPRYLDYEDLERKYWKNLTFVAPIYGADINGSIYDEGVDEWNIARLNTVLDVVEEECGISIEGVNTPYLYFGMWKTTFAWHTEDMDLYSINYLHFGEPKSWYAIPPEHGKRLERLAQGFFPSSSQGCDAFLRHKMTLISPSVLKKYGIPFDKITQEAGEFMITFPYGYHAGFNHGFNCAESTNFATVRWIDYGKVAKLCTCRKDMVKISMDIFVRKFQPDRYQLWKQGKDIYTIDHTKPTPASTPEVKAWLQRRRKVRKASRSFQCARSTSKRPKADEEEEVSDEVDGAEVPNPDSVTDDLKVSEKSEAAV", "assay": "inhibition of JMJD2C H3K9me3 demethylation – biochemical, DELFIA europium, cherry-picked samples, dose response (AID 488835);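 further: signal is the H3K9me2 demethylation product detected by a dimethyl-specific antibody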", "settings": "GST-JMJD2C(1-420); series mostly up to 6 µM", "values": [{"compound": "CC(=O)N=c1sccn1CC(=O)c1ccc([N+](=O)[O-])cc1", "outcome": "inactive"}, {"compound": "COc1ccc(CNC(=O)CSc2nnnn2Cc2ccccc2)cc1", "outcome": "inactive"}, {"compound": "CCNc1oc(-c2cccc3ccccc23)nc1C#N", "outcome": "inactive"}, {"compound": "COc1ccccc1-c1nc(C#N)c(NCc2ccc(F)cc2)o1", "outcome": "inactive"}, {"compound": "O=c1c2ccccc2c(C=NCCCN2CCOCC2)c(O)n1Cc1ccccc1", "outcome": "inactive"}, {"compound": "CC(C)NC(=O)N(C)C[C@H]1Oc2ccc(NC(=O)C3CC3)cc2C(=O)N([C@H](C)CO)C[C@@H]1C", "outcome": "inactive"}, {"compound": "COC(=O)c1sc(NC(=O)c2cc3c(s2)CCCC3)nc1C", "outcome": "inactive"}, {"compound": "Cn1c(=O)[nH]c(=O)c2c1nc(SCC(=O)O)n2CCc1ccccc1", "outcome": "inactive"}, {"compound": "CCc1ccc(C(=O)CSc2nc3ccccc3c(=O)[nH]2)cc1", "outcome": "inactive"}, {"compound": "c1ccc(Nc2n[nH]nc2-c2ccccc2)cc1", "outcome": "inactive"}, {"compound": "CCn1c(=O)c(-c2nc3ccccc3[nH]2)c(O)c2ccccc21", "outcome": "inactive"}, {"compound": "C[C@H](CO)N1C[C@H](C)[C@@H](CN(C)C(=O)Nc2ccc(C(F)(F)F)cc2)Oc2c(cccc2N(C)C)C1=O", "outcome": "inactive"}, {"compound": "Cc1cc2oc(=O)cc(CSc3nnc(-c4cccs4)o3)c2cc1C(C)C", "outcome": "inactive"}, {"compound": "CC(=O)N1C(c2ccccc2O)C[C@]2(C)CC(=O)NC12", "note": "(some centres not stated)", "outcome": "inactive"}, {"compound": "CCCc1cc(=O)[nH]c(SCC(=O)Nc2cc(S(=O)(=O)N(CC)c3ccccc3)ccc2Cl)n1", "outcome": "inactive"}, {"compound": "Cc1ccc(C(=O)Nc2sc3c(c2C(=O)O)CCCC3)o1", "outcome": "inactive"}, {"compound": "CN(C)CCCN1C(=O)C(=O)/C(=C(/O)c2ccncc2)C1c1ccccc1", "note": "(configuration not stated)", "outcome": "inactive"}, {"compound": "Cc1cc(C(=O)OCc2nnc(-c3ccccc3)o2)c(C)n1-c1ccccc1", "outcome": "inactive"}, {"compound": "COc1ccc(C(=O)OCC(=O)c2ccccc2)cc1S(=O)(=O)N1CCOCC1", "outcome": "inactive"}, {"compound": "Cc1ccc(C2CC(c3cccc(Br)c3)Nc3nnnn32)cc1", "note": "(configuration not stated)", "outcome": "inactive"}, {"compound": "Cc1cc(N(CN2CCCC2=O)C(=O)c2ccc(F)cc2)no1", "outcome": "inactive"}, {"compound": "COC(=O)[C@]1(C)N[C@H](CN(C)C(=O)NC(C)C)[C@@H]2C(=O)N(Cc3ccccc3)C(=O)[C@@H]21", "outcome": "inactive"}, {"compound": "COc1ccc(NC(=O)Nc2ccc3c(c2)C(=O)N([C@H](C)CO)C[C@H](C)[C@@H](CN(C)S(=O)(=O)c2cccs2)O3)cc1", "outcome": "inactive"}, {"compound": "CC(C)NC(=O)Nc1ccc2c(c1)C(=O)N([C@H](C)CO)C[C@@H](C)[C@@H](CN(C)C(=O)NC1CCCCC1)O2", "outcome": "inactive"}, {"compound": "CCCn1nnnc1SCC(=O)NNC(=O)c1ccco1", "outcome": "inactive"}, {"compound": "CCCn1c(SCC(=O)Nc2c(C)cccc2CC)nnc1C(C)C", "outcome": "inactive"}, {"compound": "Cc1cc(OC(=O)N2CCOCC2)cc(C)c1Cl", "outcome": "inactive"}, {"compound": "CC1CN(Cc2ccccc2)c2nc3c(c(=O)n(C)c(=O)n3C)n2C1", "note": "(configuration not stated)", "outcome": "inactive"}, {"compound": "OC1(c2cccc(F)c2)CCN(Cc2ccncc2)CC1", "outcome": "inactive"}, {"compound": "CCOC(=O)CNC(=O)CNC(=O)c1ccc(OC)cc1", "outcome": "inactive"}, {"compound": "COc1ccc(CCC(=O)Nc2sccc2C#N)cc1", "outcome": "inactive"}, {"compound": "COc1ccc(CCNC(=O)COC(=O)c2ccc(Br)o2)cc1", "outcome": "inactive"}, {"compound": "COc1cc(-c2nc(-c3cccc(C)c3)no2)cc(OC)c1OC", "outcome": "inactive"}, {"compound": "Cc1[nH]n2c(=O)c3c(nc2c1-c1ccccc1)CCCC3", "outcome": "inactive"}, {"compound": "CCOC(=O)C1=C(c2ccccc2)NC(=O)NC1c1ccc(O)c(OCC)c1", "note": "(configuration not stated)", "outcome": "inactive"}, {"compound": "CCOC(=O)C1=C(C)NC(=O)NC1c1ccc(Br)s1", "note": "(configuration not stated)", "outcome": "inactive"}, {"compound": "O=C(c1cccc(-n2cccc2)c1)N1CCN(S(=O)(=O)c2c(F)cccc2F)CC1", "outcome": "inactive"}, {"compound": "CC(=O)N1CCN(c2ccc([N+](=O)[O-])c(-n3nc(C)cc3C)c2)CC1", "outcome": "inactive"}, {"compound": "Cc1ccc(S(=O)(=O)NC(=O)NC(C)Cc2ccccc2)cc1", "note": "(configuration not stated)", "outcome": "inactive"}, {"compound": "COc1ccc(NC(=O)N(C)C[C@H]2Oc3c(NS(=O)(=O)c4cn(C)cn4)cccc3C(=O)N([C@H](C)CO)C[C@@H]2C)cc1", "outcome": "inactive"}, {"compound": "Nc1ncnc2c1ncn2[C@@H]1O[C@H](CNCC#Cc2ccccc2)[C@@H](O)[C@H]1O", "outcome": "inactive"}, {"compound": "C=CCn1c(O)c(N=Nc2ccccc2C)c2ccccc21", "outcome": "inactive"}, {"compound": "C=CCn1c(-c2cccc3ccccc23)n[nH]c1=S", "outcome": "inactive"}, {"compound": "c1ccn2c(SCc3cn4ccsc4n3)nnc2c1", "outcome": "inactive"}, {"compound": "CCOc1cccc(C2C(C(=O)c3ccco3)=C(O)C(=O)N2Cc2ccncc2)c1", "note": "(configuration not stated)", "outcome": "inactive"}, {"compound": "CCC(C)(C)NC(=O)C(c1cccn1C)N(Cc1ccc(OC)cc1)C(=O)Cn1nnc2ccccc21", "note": "(configuration not stated)", "outcome": "inactive"}, {"compound": "O=C(Oc1cccc(NC(=O)c2ccco2)c1)c1cccc(S(=O)(=O)N2CCCC2)c1", "outcome": "inactive"}, {"compound": "Cc1cc(-n2c(SCC(=O)NCc3cccs3)nc3n[nH]c(C)c3c2=N)ccc1Cl", "outcome": "inactive"}, {"compound": "O=c1[nH]c(S)nc2sc3c(c12)CCCC3", "outcome": "inactive"}, {"compound": "CCOC(=O)C1=C(C)NC2=C(C(=O)CCC2)C1c1coc2ccccc2c1=O", "note": "(configuration not stated)", "outcome": "inactive"}, {"compound": "COc1ccc(CCNC(=O)c2ccccc2Cl)cc1OC", "outcome": "inactive"}, {"compound": "CCOc1cc(CN2CCN(CCc3ccccc3)C(CCO)C2)ccc1OC", "note": "(configuration not stated)", "outcome": "inactive"}]}]}
